# Experimental data: PubChem BioAssay (EPA / NIEHS)
# Inconclusive results are not listed. Activity calls are given as the source filed them. Rule for the calls: active = hit-call score of the fitted dose curve at least 0.9, where 1 is the maximum; inconclusive = response in the unintended direction; inactive = score below 0.9.
# Experiment: CCTE_Simmons_MITO_viability: CellTiter-Glo Viability Assessment for CCTE's HepG2 Seahorse XF Respirometric Screening Assay [post-hoc], Simmons Lab (AID 2284007);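 for AC50: cells exposed to chemical for 90 min before the ATP read; actives lower ATP signal relative to DMSO baseline meaning reduced viability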
# Description: CCTE_Simmons_MITO is cell-based, respirometric assay using HepG2 cells and a Seahorse XF Analyzer to measure oxygen consumption rates over four temporal phases spanning a total of 72 minutes: pre-injection (pre-treatment), basal (following test compound injection), maximal (following FCCP uncoupler injection), and inhibited (following rotenone/antimycin A injection)CCTE_Simmons_MITO_viability is one of 4 assay components measured from the CCTE_Simmons_MITO assay. It is designed to make measurements of ATP content, a form of viability reporter, as detected with bioluminescence signals by Luciferase-coupled ATP quantitation technology. Data from the assay component CCTE_Simmons_MITO_viability was analyzed at the endpoint, CCTE_Simmons_MITO_viability, in the positive analysis fitting direction relative to DMSO as the negative control and baseline of activity. Using a type of viability reporter, measures of ATP content for loss-of-signal activity can be used to understand the viability. To generalize the intended target to other relatable targets, this assay endpoint is annotated to the cell cycle intended target family, where the subfamily is cytotoxicity.
# Test chemicals were administered as a titrated series of 7 concentrations from 125 nM up to 100 uM [final] for 90 minutes prior to single endpoint detection. Three biological replicates of technical singles were run for every chemical concentration tested. Dimethylsulfoxide [DMSO] was used as the vehicle control. Dichlone [DCNQ] was used as the positive control and was administered as a titrated series of 8 concentrations from 10 nM up to 100 uM [final].
Structure (SMILES),AC50,outcome
CC(C)c1nnc2ccc(-c3ocnc3-c3cc(F)ccc3F)cn12,50 µM (active),–
O=C(NO)C1(NS(=O)(=O)c2ccc(Oc3ccc(F)cc3)cc2)CCOCC1,–,inactive
Cc1nccn1-c1ccc(Sc2cccc(C3(C(N)=O)CCOCC3)c2)cc1,–,inactive
CCN(CC)C(=S)SSC(=S)N(CC)CC,–,inactive
O=C1CN(N=Cc2ccc([N+](=O)[O-])o2)C(=O)N1,–,inactive
CCOc1ccc2[nH]cc(C(=O)NCc3ccccc3)c(=O)c2n1,–,inactive
NC(=O)NN=Cc1ccc([N+](=O)[O-])o1,–,inactive
O=C(O)c1cccc(C[C@@H]2COc3ccc(OCc4nc5cc(F)ccc5s4)cc3[C@@H]2O)c1,–,inactive
CCc1ccc(O)c(C(C)(C)C)c1,–,inactive
C=CCc1cc(S(=O)(=O)c2ccc(O)c(CC=C)c2)ccc1O,–,inactive
